Here are results for 70 compounds from PubChem BioAssay AID504861 (Broad Institute, 2011).

In all, about 1,200 compounds went through this assay and about 290 (24%) were called active. Another 3% or so got no clear call; they are omitted. A selection follows. Potency and affinity values are given separately. Unmarked numbers belong to inactive results.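 The calls were made as follows: active = compounds lowering cell viability signal with fitted half-maximal concentration at most ten times their highest tested concentration; inconclusive = flat fit with 30 to 70% signal loss, or poor fit; inactive = the rest.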

A short description of the assay: HEK293T cell viability reduction, dose response, cytotoxicity control for LMP1 NF-kB inhibitor project, CellTiter-Glo luminescence, cherry-picks (AID 504861). The following applies: CellTiter-Glo ATP luminescence, 48 h; series mostly up to 26 µM; activity change, negative = cytotoxicity: at the top concentration.
`CC(=O)O[C@]1(C(C)=O)CC[C@H]2[C@@H]3C=C(C)C4=CC(=O)CC[C@@H]4[C@H]3CC[C@@]21C`: the “activity change, negative = cytotoxicity” value is 3.47%.
`Cc1ccc(-c2cc(C(=O)N/N=C/C=C/c3ccco3)c3ccccc3n2)cc1C`: the “activity change, negative = cytotoxicity” value is 6.86%.
`Cc1ccc(C(=O)NCC(=O)N(C)Cc2cccc(F)c2)s1`: the “activity change, negative = cytotoxicity” value is 9.7%.
In the case of `Cn1cccc1/C=N/n1c(-c2ccc(Cl)cc2Cl)n[nH]c1=S` it was 20.7%; in that of `CCn1nnc2cc(C(=O)NCCc3ccccc3F)ccc21`, 4.03%.
On to `O=C(Nc1cccc(C(=O)O)c1)Nc1ccccc1Cl`, for which the “activity change, negative = cytotoxicity” value is -4.79%.
As for `O=C(NCCc1cn2ccccc2n1)C1CCCCC1`, the “activity change, negative = cytotoxicity” value was 2.71%.
As for `Cc1ccc(C)c(Cn2c(O)c(N=NC(=S)Nc3ccccc3F)c3ccccc32)c1`, the “activity change, negative = cytotoxicity” value is 4.62%.
As for `N#CC1=C(N)C(C#N)(C#N)C(c2cccnc2)C2CC(c3ccccc3)CC=C12` (stereo not given), the “activity change, negative = cytotoxicity” value was -9.23%.
The result for `Cc1nc(C)n(C(C)CNC(=O)c2ccco2)n1` (stereo not given) reads 20.6%; that for `O=C(O)c1ccccc1Nc1cccc(OCc2ccc3ccccc3n2)c1`, 2.93%.
The result for `CCCC(=O)NCCCc1nc2ccccc2n1C` reads 4.83%.
For the compound `O=C(O)c1cc(=O)c2c(OCC(O)COc3cccc4oc(C(=O)O)cc(=O)c34)cccc2o1`, the “activity change, negative = cytotoxicity” value is 2.34%.
In the case of `COc1ccc(-n2c(C)c([N+](=O)[O-])c3ccc(O)c(CN(C)C)c32)cc1` it was -4.24%.
The result for `COc1ccc(Cl)cc1NC(=O)CN(C)S(=O)(=O)c1cccs1` reads 0.878%; that for `OCCN(CCO)CC(O)COCCC12CC3CC(CC(C3)C1)C2` (stereo not given), 6.07%.
In the case of `O=C(Nc1ccc2c(c1)nc1n2CCSC1)c1ccco1` it was 1.58%; in that of `CCn1c(/C=C/c2ccc([N+](=O)[O-])o2)nc2ccccc2c1=O`, -4.54%.
In the case of `Cc1ccc(/C=C/c2nc3ccccc3c(=O)[nH]2)cc1`, the “activity change, negative = cytotoxicity” value is 11.4%.
The result for `COc1ccccc1-c1ccccc1C1=CC(=O)CC(C)(C)C1=O` reads -7.07%.
The result for `COc1ccc(/C=C2\N=C(C)OC2=O)cc1[N+](=O)[O-]` reads 17%; that for `Brc1cccc(-c2cnco2)c1`, 4.42%; that for `O=c1[nH]c(=O)n([C@H]2C[C@H](O)[C@@H](CO)O2)cc1C(F)(F)F`, -5.32%.
Take `O=c1c2c(nc3c(-c4cccc(Br)c4)c[nH]n13)CCCC2`: the “activity change, negative = cytotoxicity” value is 5.69%.
In the case of `CC(C)C(=O)Nc1ccc(C(=O)N/N=C/c2cc(Br)cc(Br)c2O)cc1` it was 4.48%; in that of `Clc1ccc(-c2cn3nc4c(nc3n2)CCCC4)cc1`, 10.1%; in that of `COc1ccc(NC(=O)C2CCCN(S(=O)(=O)c3cccc4nonc34)C2)c(OC)c1` (stereo not given), 2%.
In the case of `CC(=O)Nc1ccc(C=NNc2nnc(NN=Cc3ccc(NC(C)=O)cc3)c3ccccc23)cc1` it was 6.7%; in that of `COc1ccc(N2C(=O)CC(Sc3nnc(-c4ccccc4)o3)C2=O)cc1` (stereo not given), 4.02%.
The result for `Cc1cccc(NC(=O)Nc2c(C)n(C)n(-c3ccccc3)c2=O)c1C` reads 43.7%; that for `Cc1c(C=O)c2ccccn2c1C(=O)c1ccccc1Cl`, 5.73%; that for `COC(=O)c1ccc2nc(-c3ccc4c(c3)OCO4)cn2c1`, 7.59%.
Take `Clc1ccc2nc(-c3ccc4c(c3)OCO4)cn2c1`: the “activity change, negative = cytotoxicity” value is -2.92%.
In the case of `Cc1c(/C(O)=C2/C(=O)C(=O)N(CCN3CCOCC3)C2c2ccccn2)cnn1-c1ccccc1` (stereo not given) it was -7.18%; in that of `CCc1cc(=O)oc2c(CNCc3c(F)cccc3Cl)c(O)ccc12`, 2.48%.
`CS(=O)(=O)c1ccc(Sc2nc3ccccc3s2)c([N+](=O)[O-])c1`: the “activity change, negative = cytotoxicity” value was -4.39%.
On to `COc1ccccc1C(=O)NC(=O)CSc1nnc(N)s1`, for which the “activity change, negative = cytotoxicity” value was -1.07%.
The result for `COc1ccc(-c2nc(CS(=O)CC(=O)NCc3ccc(Cl)cc3)c(C)o2)cc1` (stereo not given) reads 6.15%; that for `COc1ccc(S(=O)(=O)NCCc2csc(-c3cccnc3)n2)cc1`, 1.59%.
On to `Cc1cccc(Cn2cc(SCC(=O)Nc3nccs3)c3ccccc32)c1`, for which the “activity change, negative = cytotoxicity” value is 8.72%.
In the case of `O=C1/C(=C/c2cccnc2)SC(=S)N1Cc1ccco1`, the “activity change, negative = cytotoxicity” value is 5.5%.
For the compound `CCOc1ccc(-c2nc(CSCC(=O)NCc3ccco3)c(C)o2)cc1`, the “activity change, negative = cytotoxicity” value is 4.12%.
The result for `CCOC(=O)c1ccc(NC(=S)N2CCSC2c2ccc(OC)cc2)cc1` (stereo not given) reads 8.51%; that for `Cc1ccc(/C=C/C(=O)C2C(=O)c3ccccc3C2=O)cc1`, 3.89%.
In the case of `Cc1ccc(C(=O)NCCc2cccs2)cc1` it was -6.71%; in that of `Cc1cc(C)n(C2CCCCC2OC(=O)c2ccccc2F)n1` (stereo not given), 7.27%; in that of `CNC(=S)Nc1ccc2nc(C)c(C)nc2c1`, 1.31%.
The result for `Cc1cc(=O)[nH]c(N=N/C(=N/Nc2ccccc2C)c2ccccc2)n1` reads 0.611%; that for `O=C(Nc1ccc(Br)cc1)C1CC(O)CN1C(=O)OCc1ccccc1` (stereo not given), 6.89%; that for `O=C(O)CCc1nc(-c2ccc(Cl)cc2)no1`, 12.4%.
For `Cn1c(-c2ccccc2)cnc1SCC(=O)N1CCCCC1`, the “activity change, negative = cytotoxicity” value was 3.75%.
Take `NC(=O)c1sc2nc3c(c(-c4cccs4)c2c1N)CCCCC3`: the “activity change, negative = cytotoxicity” value is -1.65%.
In the case of `O=C(N/N=C/c1cccnc1)c1cc(-c2cccs2)nc2ccccc12` it was -0.968%; in that of `O=C(CN1C(=O)c2ccccc2C1=O)NNC1=NS(=O)(=O)c2ccccc21`, 6.87%.
In the case of `COc1ccc(-n2nc(C(=O)c3cccs3)cc(-c3nc4ccccc4[nH]3)c2=N)cc1` it was -3.71%.
On to `O=C(Nc1nnc(N2CCCCCC2)s1)c1cc(-c2ccc(Br)cc2)on1`, for which the “activity change, negative = cytotoxicity” value is 4.97%.
The result for `Cc1ccccc1N(C(=O)c1snc(C(N)=O)c1N)C(C(=O)NC1CCCCC1)c1ccc(O)cc1` (stereo not given) reads 1.86%.
As to `Cc1cc(NC(=O)c2ccc3c(c2)OCCO3)no1`, the “activity change, negative = cytotoxicity” value is 7.18%.
For `CSc1nc2cc3c(cc2n1C(=O)c1ccc(C)cc1)OCCO3`, the “activity change, negative = cytotoxicity” value was 1.34%.
The result for `C/C(=N\Nc1ccc(C(F)(F)F)cc1[N+](=O)[O-])C(C)C` reads 0.008%; that for `Nc1ccccc1SC1CC(=O)N(c2ccccc2Cl)C1=O` (stereo not given), -4.97%.
In the case of `Cc1cccc(Nc2nc(Cl)ncc2F)c1C` it was 10.1%; in that of `Cc1ccnc(SCCn2c(N3CCN(c4ccccc4)CC3)nc3c2c(=O)[nH]c(=O)n3C)n1`, 17.5%; in that of `O=C(NCCCN1CCCCC1)c1ccc2c(c1)NC(=O)c1ccccc1S2`, 7.92%.
With `COc1ccc(-c2cc3nc(-c4ccccc4)cc(N4CCCC(O)C4)n3n2)cc1` (stereo not given), the “activity change, negative = cytotoxicity” value was 14.7%.
As for `O=C(N/C(=C/c1ccc(Br)cc1)C(=O)N1CCOCC1)c1ccc(Br)o1`, the “activity change, negative = cytotoxicity” value is 7.11%.
For the compound `O=C(NCCc1ccccc1)c1ccc2nccnc2c1`, the “activity change, negative = cytotoxicity” value is 1.28%.
In the case of `COc1cccc(-c2nc(NCc3ccccc3)c3ccccc3n2)c1O` it was 3.06%; in that of `O=C(Nc1ccc(Cl)c(Cl)c1)Nc1nc(-c2ccccc2)cs1`, 0.564%; in that of `CCc1ccccc1N(CC(=O)NCc1ccco1)C(=O)c1snc(C(N)=O)c1N`, 9.6%.
